Screening data (PubChem)
Rows were chosen to be rich in hits. Some 22% of all compounds tested hit in one or more screens of this group.
CYP2C19 activ = cytochrome P450 2C19 (human) activation; P33261; recombinant CYP2C19, luciferin-H EGE luminescence; stronger effect = higher value; 0 = fully inhibited enzyme, 1 = untreated enzyme; activation factor at 5 µM; 96,000 tested, under 10 active; AID 1025;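 active = activation factor of at least 2 at 5 µM in the primary screen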
Measles CPE = protection of cells from measles virus | AID 841 | protection (pct of control), % at 4 µM | Measles virus-infected cells, CPE protection, absorbance | hit rate 1.5% among 140,000; in the data active = protection mostly above about 24%, no sharp cut-off; inactive = mostly below about 26%
CYP2C9 activ = activators of human CYP2C9; P11712; recombinant CYP2C9, luciferin-H conversion, luminescence; stronger effect = higher value; factor 1 = untreated enzyme, 0 = blocked; activation factor at 5 µM; hit rate 1.4% among 96,000; AID 1024;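 active = activation factor of 2 or more for CYP2C9 at a 5 µM dose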
Target sequence (P11712 whole entry, looked up): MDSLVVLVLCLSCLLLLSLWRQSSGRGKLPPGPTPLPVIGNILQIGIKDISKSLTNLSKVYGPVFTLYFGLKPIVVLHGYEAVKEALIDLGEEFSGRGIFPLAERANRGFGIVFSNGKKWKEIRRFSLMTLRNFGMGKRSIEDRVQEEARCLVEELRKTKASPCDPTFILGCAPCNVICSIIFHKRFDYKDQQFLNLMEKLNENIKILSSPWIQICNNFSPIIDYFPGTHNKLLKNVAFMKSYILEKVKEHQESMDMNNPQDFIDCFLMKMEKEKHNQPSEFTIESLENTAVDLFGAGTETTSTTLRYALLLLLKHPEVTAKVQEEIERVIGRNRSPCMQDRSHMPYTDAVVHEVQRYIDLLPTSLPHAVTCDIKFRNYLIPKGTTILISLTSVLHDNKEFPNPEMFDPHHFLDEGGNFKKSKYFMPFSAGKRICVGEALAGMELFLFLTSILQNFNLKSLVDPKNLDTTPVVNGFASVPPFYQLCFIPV
CYP2C19 inhib = human CYP2C19 inhibition | hit rate 21% among 96,000 | P33261 | inhibition, % at 5 µM | CYP2C19 Supersomes, luciferin-H EGE luminescence, 30 min;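 active = CYP2C19 inhibition above a set limit at 5 µM in the primary screen, cut at about 50% in these data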
CYP2C9 inhib = blocks human cytochrome P450 2C9; AID 777; P11712; inhibition, % at 5 µM; CYP2C9 Supersomes, luciferin-H conversion, luminescence; hit rate 20% among 96,000;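 active = blocking of liver enzyme CYP2C9 beyond about 50% at 5 µM, limit read from the data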
Of the large screens only hits and unclear results are named; the others gave an inactive call.

CC1CCN(CCOc2cccc(Br)c2)CC1	none (no result: CYP2C19 activ, CYP2C9 activ, CYP2C19 inhib, CYP2C9 inhib)
Cc1cc(C)c2nc(N3CCC(C(=O)N4CCN(C(=O)c5ccco5)CC4)CC3)sc2c1	CYP2C19 inhib 52, CYP2C9 inhib 52
COc1ccc(CNC(=O)C(C)OC(=O)c2cccn2C)cc1 (centres undefined)	CYP2C19 inhib 78
COc1ccc(/C=N/n2cncn2)cc1CSc1ccccn1	CYP2C19 inhib 83.0
COc1ccc(CN=Cc2c(C(F)(F)F)[nH][nH]c2=O)cc1	none
CCn1c(C(=O)N2CCc3ccccc3C2)cc2oc3ccccc3c21	CYP2C19 inhib 55.3, CYP2C9 inhib 53.1
O=C(c1cc(-c2ccccc2)nc2ccccc12)N1N=C(C(F)F)CC1(O)C(F)F (centres undefined)	CYP2C19 inhib 82.3, CYP2C9 inhib 99.7
CCOc1ccc2nc(SCc3ccc(C(=O)OC)o3)[nH]c2c1	CYP2C19 inhib 83, CYP2C9 inhib 80
O=C(CN(c1ccccc1)S(=O)(=O)c1ccccc1)N1CCN(Cc2ccc3c(c2)OCO3)CC1	CYP2C19 inhib 69, CYP2C9 inhib 89
CC(C)C(OC(=O)c1nsc(Cl)c1Cl)C(=O)NCc1ccc2c(c1)OCO2 (centres undefined)	CYP2C9 inhib 65
OCc1ccccc1OCCOc1ccc(Cl)c2cccnc12	CYP2C9 activ 2.1
O=C(NC1CCCCC1)c1ccc(S(=O)(=O)NCc2cccnc2)cc1	none
c1ccc(N2CCN(c3ccc4nncn4n3)CC2)nc1	CYP2C19 inhib 89.1, CYP2C9 inhib 78.6
CCN(CC)c1ccc(NC(=O)CSc2nc3ccccc3c(=O)n2-c2cc(S(=O)(=O)N(C)C)ccc2C)cc1	none (no result: CYP2C19 activ, CYP2C9 activ, CYP2C19 inhib, CYP2C9 inhib)
O=C(Cc1cccc(C(F)(F)F)c1)NCc1ccc(Cl)cc1Cl	none (no result: CYP2C19 activ, CYP2C9 activ, CYP2C19 inhib, CYP2C9 inhib)
CCc1cccc(NC(=O)CCSCCC(=O)Nc2cccc(CC)c2)c1	CYP2C9 inhib 62
Cc1cccc(C)c1OC(=O)CSc1nnc(-c2ccccc2O)o1	CYP2C19 inhib 75.4, CYP2C9 inhib 67.3
Cn1cnnc1SCC(=O)Nc1cc(S(=O)(=O)N2CCCCCC2)ccc1Cl	none (no result: CYP2C19 activ, CYP2C9 activ, CYP2C19 inhib, CYP2C9 inhib)
COCCn1c(SCC(=O)Nc2cccc(OC)c2)nnc1-c1ccc(Cl)cc1	CYP2C19 inhib 93.5, CYP2C9 inhib 67.4
CC(=O)c1ccc(NS(=O)(=O)Cc2ccccc2)cc1	CYP2C19 inhib 93, CYP2C9 inhib 97
O=C(CSc1nc2ccccc2o1)NCc1n[nH]c(=O)c2ccccc12	none
C=C(C)Cn1c(-c2ccc(OC)cc2)nc2ccccc21	CYP2C19 inhib 90, CYP2C9 inhib 96
CC1(C(=O)O)CCC(C(=O)Nc2ccc(S(N)(=O)=O)cc2)C1(C)C (centres undefined)	none
Clc1ccc(Br)cc1-c1nc(-c2ccncc2)no1	CYP2C19 inhib 89, CYP2C9 inhib 50
COc1ccc(C2Nc3ccccc3C(=O)N2c2ccccc2)cc1COc1ccccn1 (centres undefined)	CYP2C9 inhib 59.4
COc1cnc(SCc2c(Cl)cccc2Cl)nc1Cl	none
CCOC(=O)NC(=O)CSc1nnc(C)s1	none
CCOC(=O)c1c(CC(C)C)csc1NC(=O)COC(=O)c1cc(OC)c(OC)cc1[N+](=O)[O-]	none (no result: CYP2C19 activ, CYP2C9 activ, CYP2C19 inhib, CYP2C9 inhib)
Cc1cccc(N2CCN(C(=O)CSc3ccsc3[N+](=O)[O-])CC2C)c1 (centres undefined)	none (no result: CYP2C19 activ, CYP2C9 activ, CYP2C19 inhib, CYP2C9 inhib)
Cc1cc(C)c(NC(=O)C(C)Sc2nnc(-c3ccco3)n2-c2ccccc2)c(C)c1 (centres undefined)	CYP2C19 inhib 90, CYP2C9 inhib 66
COC(=O)c1ccc(Cn2nc(C)c(Cl)c2C)o1	none
Cc1ccc2nc(C3CCN(CC(=O)Nc4ccc5c(c4)OCCO5)CC3)[nH]c2c1	CYP2C19 inhib 80, CYP2C9 inhib 78
CCN1CCN(C(=O)CN(c2ccccc2C)S(C)(=O)=O)CC1	none
N#Cc1ccccc1OCC(=O)OCC(=O)c1ccc2c(c1)NC(=O)CO2	CYP2C19 inhib 66.9, CYP2C9 inhib 59.1
c1ccc(Nc2nc3ccccc3o2)cc1	none
CO/N=C(/CNC(=O)c1ccc(Cl)cc1Cl)c1ccc(Cl)cc1	CYP2C19 inhib 62
c1coc(CNc2nc(N3CCCCC3)nc3ccccc23)c1	none
CCOC(=O)C1=C(C)Nc2nnnn2C1c1ccccc1Cl (centres undefined)	none (no result: CYP2C19 activ, CYP2C9 activ, CYP2C19 inhib, CYP2C9 inhib)
O=c1nc(-c2ccccc2)c2cc(Cl)ccc2[nH]1	none
Cc1cc(Cl)c(S(=O)(=O)N2CCN(c3ccc(F)cc3)CC2)cc1OCC(=O)NC1CCCCC1	CYP2C19 inhib 83, CYP2C9 inhib 96
CCOC(=O)CSc1nnc(-c2c[nH]c3ccccc23)n1CC	CYP2C19 inhib 76.5
CCc1nnc(NC(=O)c2ccc(S(=O)(=O)N3CCCc4ccccc43)cc2)o1	CYP2C9 inhib 62.3
CCn1c(SCC(=O)Nc2cccc(NC(C)=O)c2)nnc1C(C)C	none
CCN(CC)c1ccc(NC(=O)c2ccc(Br)o2)c(C)c1	CYP2C9 activ 2.4
CC(C)(C)NC(=O)NC(=O)COC(=O)C1=COCCO1	none
O=C(Cc1cccs1)N1CCC(c2nc3c(nnn3Cc3ccccc3Cl)c(=O)[nH]2)CC1	CYP2C19 inhib 79, CYP2C9 inhib 100
CCNC(=S)NNC(=S)NCc1ccccc1	none (no result: CYP2C19 activ, CYP2C9 activ, CYP2C19 inhib, CYP2C9 inhib)
Cc1nn(C)c(C)c1NC(=O)CSc1nc(-c2ccccc2Cl)nc2c1cnn2-c1ccccc1	none
Cc1cc(C)nc(NS(=O)(=O)c2ccc(NC(=O)CCCN3C(=O)c4ccccc4C3=O)cc2)n1	none
OC(CN1CCN(Cc2ccccc2)CC1)c1ccc(F)cc1 (centres undefined)	none (no result: CYP2C19 activ, CYP2C9 activ, CYP2C19 inhib, CYP2C9 inhib)
Cc1nc2ccc(S(=O)(=O)Nc3cc(-c4nc5cccnc5s4)ccc3C)cc2s1	none (no result: CYP2C19 activ, CYP2C9 activ, CYP2C19 inhib, CYP2C9 inhib)
O=C(NCCCn1ccnc1)C1CC2CCC1C2 (centres undefined)	CYP2C19 inhib 98, CYP2C9 inhib 74
CCOC(=O)Cc1csc(NC(=O)c2c(-c3c(F)cccc3Cl)noc2C)n1	CYP2C19 inhib 51, CYP2C9 inhib 70
CCC(CC)NC(=O)Cc1ccccc1OC	CYP2C19 inhib 78
CC(C)C(C)NC(=O)CSc1nc2scc(-c3ccco3)c2c(=O)n1-c1ccccc1 (centres undefined)	none
O=C(COc1ccccc1)N1CCc2ccccc21	none (no result: CYP2C19 activ, CYP2C9 activ, CYP2C19 inhib, CYP2C9 inhib)
COC(=O)C1=C(C)NC(=O)/C1=C\c1cc(C)n(-c2c(C)cccc2C)c1C	CYP2C9 inhib 56
O=C(NCC1CCCO1)C1CCCCN1S(=O)(=O)c1ccc(F)cc1 (centres undefined)	none
O=[N+]([O-])c1ccc(Cl)cc1Sc1ccccn1	none (no result: CYP2C19 activ, CYP2C9 activ, CYP2C19 inhib, CYP2C9 inhib)
COc1ccc(CNC(=O)C2CCN(S(=O)(=O)c3ccc(-c4nn[nH]n4)cc3)CC2)cc1	CYP2C9 inhib 65
O=C(CC1CCCCC1)OCn1nnc2ccccc2c1=O	CYP2C19 inhib 69
O=C1[C@H]2[C@H]3[C@H](O)[C@H](O)C/C(=N\OC[C@@H](O)COCc4ccco4)[C@@H]3CC[C@H]2C(=O)N1c1ccc(F)cc1F	none (no result: CYP2C19 activ, CYP2C9 activ, CYP2C19 inhib, CYP2C9 inhib)
O=C1CS/C(=C\S(=O)(=O)c2ccc(Cl)cc2)N1	CYP2C9 inhib 57
